Reference: the supplement of paper PMC3724861
This excerpt belongs to a sample that is enriched for hits. No count for the full screen is at hand. A number with no mark means an inactive call.

Tested on: T1, Caupolican (Caup) homeodomain DNA-binding domain
T1 sequence: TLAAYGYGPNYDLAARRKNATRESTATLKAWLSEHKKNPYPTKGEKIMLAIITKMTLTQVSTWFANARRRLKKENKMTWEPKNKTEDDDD
Test: PBM E-score (8-mer, recovered from the published 9-mer minima) (E-score (dimensionless, -0.5 to 0.5)); Drosophila protein; higher = stronger relative binding preference, active = 0.31 or more
Method in brief: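 Caup's homeodomain DNA-binding domain (residues 214-303) was made by in vitro transcription and translation and applied at 100 nM to custom-designed protein binding microarrays. Each value is an enrichment score that gives relative binding preference for a short DNA word, with higher meaning stronger. The 8-mer values were recovered from published 9-mer scores, each of which was the minimum of its two constituent 8-mer scores. A cutoff of 0.31 marks candidate sites.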

| Sequence | PBM E-score |
| --- | --- |
| ATTAGGAA | 0.0485 |
| CGATGTCC | 0.143 |
| AGACAAGA | 0.256 |
| CACAAGTG | 0.111 |
| AAGCGGAT | -0.113 |
| CATACATC | 0.251 |
| GATTTGCA | 0.0416 |
| CTGAGCGC | -0.211 |
| AGAACATG | 0.406 (active) |
| CGTTGTCA | 0.251 |
| AAGAGAGA | -0.0648 |
| AGAACGCC | -0.114 |
| CAACTCTA | -0.0633 |
| TACACGAA | 0.371 (active) |
| GTACAGAA | 0.136 |
| CGAGCTCA | -0.105 |
| ATTGTCCA | 0.1 |
| AGCGACAA | 0.228 |
| ACGCGACT | 0.0019 |
| AGGCAATA | 0.0132 |
| AACATACG | 0.28 |
| AACACATC | 0.202 |
| AAATTACT | 0.124 |
| CCTTCTAC | -0.131 |
| AGCATGTC | 0.376 (active) |

| Sequence | PBM E-score |
| --- | --- |
| ATGTTAAC | 0.377 (active) |
| ACTTTCCT | -0.143 |
| CTTCCAAG | -0.0467 |
| CCCTGCGG | -0.29 |
| ACAAGTAC | 0.35 (active) |
| CCAAGTAG | -0.0584 |
| CCGGAGAG | -0.159 |
| ACGTGTTA | 0.33 (active) |
| ATGTCGCA | 0.331 (active) |
| ATCTTCGG | 0.00377 |
| CTGTACAG | 0.164 |
| GCATACAC | 0.208 |
| ATTACACA | ≥ 0.332 (active) |
| AATACAAG | 0.346 (active) |
| GACTTACA | 0.246 |
| ATGTGTTG | 0.34 (active) |
| TATAACAA | 0.306 |
| ACAACCTC | 0.169 |
| ACATCAAA | 0.26 |
| TATTGACA | 0.322 (active) |
| AGTTGGAG | -0.129 |
| GATATGGC | -0.0691 |
| CAGCCGCA | -0.26 |
| ATGTAAGG | 0.303 |
| GACAAGTC | 0.236 |

| Sequence | PBM E-score |
| --- | --- |
| TATGTTCA | 0.324 (active) |
| ATACAACC | 0.258 |
| CCCTAGAA | -0.0811 |
| CCGCTACC | -0.0854 |
| ACATGATG | 0.351 (active) |
| GCATCGTA | -0.088 |
| ACACGTAA | 0.309 |
| ACCAGGCT | -0.045 |
| ACACACGT | 0.254 |
| ACATGGTG | 0.366 (active) |
| ACTGTATA | 0.143 |
| GTATCACA | 0.198 |
| CTGGTACC | 0.0519 |
| AACTAACA | ≥ 0.339 (active) |
| CTGTCCCC | -0.0725 |
| GCATGAGA | -0.0059 |
| ACATGGCA | 0.307 |
| CCGCAGCC | -0.25 |
| AAGATCGA | 0.0302 |
| CCATGGCA | -0.0986 |
| AAGCCAGG | -0.171 |
| ATGGGTCG | -0.0702 |
| ACCTCCGA | -0.0504 |
| AGTTAAGC | 0.0239 |
| CACATTAC | 0.141 |

| Sequence | PBM E-score |
| --- | --- |
| AACAAGGA | 0.302 |
| CTTAAACA | 0.159 |
| AATTACTA | 0.179 |
| AGTGTTTA | 0.176 |
| CTGACATA | 0.22 |
| CGTACTAG | 0.107 |
| GTTGTACA | 0.388 (active) |
| GTTATGTA | 0.276 |
| AATGTTTA | 0.213 |
| AGATTAGC | -0.0125 |
| ACATATTG | 0.26 |
| TTATACAA | 0.28 |
| GACACATA | 0.264 |
| GGGGTAAC | -0.00369 |
| CATGTATA | 0.418 (active) |
| TCCATGCA | -0.0253 |
| CACACATG | 0.192 |
| ACACGGAG | 0.131 |
| ACATACGT | 0.206 |
| CTCACAGC | -0.124 |
| GAATAGCC | -0.146 |
| AGATATCC | 0.0875 |
| CACATATA | 0.251 |
| AACAATGA | 0.244 |
| CAACGCAA | 0.0313 |

| Sequence | PBM E-score |
| --- | --- |
| AAACTACT | 0.236 |
| CCAACAAC | 0.178 |
| CGTGAACC | -0.0185 |
| GGGACAAC | 0.178 |
| GATGTAGA | 0.208 |
| ACTACACT | 0.242 |
| ACCAAGTA | 0.0922 |
| CCTGTTCC | 0.0821 |
| TAACATGA | 0.424 (active) |
| CTTTGTCA | 0.0793 |
| ATAACAAC | 0.346 (active) |
| CTGTTCAA | 0.0792 |
| GGTACAAC | 0.32 (active) |
| ACCTTGTC | 0.306 |
| CCACGATA | 0.0391 |
| CAAAACGG | 0.016 |
| AGCGTCGA | 0.017 |
| CTTATGTA | 0.345 (active) |
| CAATTGTA | 0.193 |
| CAGCCCGA | -0.199 |
| AATCTCAG | 0.0346 |
| ATACACGA | 0.33 (active) |
| TCATGTAA | 0.427 (active) |
| CACATGCG | 0.023 |
| AACATTTA | 0.275 |

| Sequence | PBM E-score |
| --- | --- |
| AACTTGTA | 0.364 (active) |
| ATTCGTGA | 0.114 |
| AATTAGAC | 0.132 |
| AATGCATA | 0.0394 |
| ACTACACA | ≥ 0.357 (active) |
| GTGTATTA | 0.297 |
| GAAGATGC | -0.152 |
| ACTGTACA | 0.257 |
| ATCGTGTG | 0.149 |
| CATGTCCA | 0.384 (active) |
| ATGTAGTG | 0.27 |
| GTATGTCA | 0.345 (active) |
| CGGCCCTC | -0.331 |
| TGATGACA | 0.279 |
| CACGGTCC | -0.0957 |
| CATACCGC | -0.0667 |
| AGATGGTG | -0.0838 |
| GTAGATAA | 0.14 |
| AATTACAA | 0.396 (active) |
| ATCTTGTG | 0.18 |
| AAAGGTTG | -0.00255 |
